About 4,200 (1.4%) of roughly 290,000 compounds were called active. The entries come from a sample that favours actives as a whole. Unmarked numbers belong to inactive results.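 How the source made its calls: active means binding response more than 3 SD above or below the average of its plate-row segment, actives on both sides; inconclusive means wells at one plate position flagged as instrument error; inactive means the rest.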

Mitogen-activated protein kinase kinase kinase 3 (Homo sapiens), sequence (Q99759 whole entry, looked up): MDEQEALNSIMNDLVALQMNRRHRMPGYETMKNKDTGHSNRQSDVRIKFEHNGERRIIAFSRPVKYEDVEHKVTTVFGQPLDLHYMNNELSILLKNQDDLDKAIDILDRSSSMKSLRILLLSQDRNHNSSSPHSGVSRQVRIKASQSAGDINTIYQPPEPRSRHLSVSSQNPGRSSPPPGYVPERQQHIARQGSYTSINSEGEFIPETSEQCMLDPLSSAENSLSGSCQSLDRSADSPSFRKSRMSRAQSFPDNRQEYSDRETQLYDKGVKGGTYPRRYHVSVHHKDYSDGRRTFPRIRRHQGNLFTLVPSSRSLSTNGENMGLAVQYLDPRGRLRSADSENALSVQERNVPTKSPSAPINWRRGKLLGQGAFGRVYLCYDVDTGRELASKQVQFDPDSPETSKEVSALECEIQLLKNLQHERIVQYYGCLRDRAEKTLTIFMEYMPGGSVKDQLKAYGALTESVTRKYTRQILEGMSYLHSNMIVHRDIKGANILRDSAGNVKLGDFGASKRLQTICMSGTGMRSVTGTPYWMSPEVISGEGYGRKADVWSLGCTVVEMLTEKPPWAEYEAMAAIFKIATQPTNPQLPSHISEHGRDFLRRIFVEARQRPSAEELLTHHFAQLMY

This test concerns the target Mitogen-activated protein kinase kinase kinase 3 (Homo sapiens) (UniProt Q99759). The experiment in a line: compounds raising or lowering MEK5 association with MEKK3 PB1 – biochemical, wildtype MEKK3, multiplex bead flow cytometry, Alexa488-MEK5, primary screen (AID 1529).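 Further: Alexa488 bead fluorescence after subtracting the streptavidin-only scavenger bead signal.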 Particulars: bead-based flow cytometry, Alexa488-MEK5 binding to MEKK3; at 10 µM; actives lie on both sides; 0 = blocked by unlabeled MEK5, 100 = vehicle. Background: Flow cytometry measures light scatter and fluorescence of single cells or particles in a stream.
With `O=C(CSc1nc(-c2ccccc2)cs1)Nc1cccc([N+](=O)[O-])c1`, the binding response (% of control) is 103%. With `Fc1ccc2c(c1)C(c1cccnc1)=NNC(c1cccs1)=N2`, the binding response (% of control) is 107%. Turning to `O=C(CCn1nnc2ccccc2c1=O)N[C@@H](Cc1c[nH]c2ccccc12)C(=O)O`, the binding response (% of control) is 98%. As for `Cc1nn(-c2ccccc2)c(C)c1NC(=O)CCl`, the binding response (% of control) was 138% (active). For the compound `Cc1ncc(CC(=O)n2cc(C(=O)c3cc(Cl)ccc3O)cn2)s1`, the binding response (% of control) was 109%. For the compound `COc1ccc(/C=N/Nc2nc(-c3ccc(C)cc3)c(C#N)c(=O)[nH]2)cc1`, the binding response (% of control) was 104%. For `COc1cccc2sc(N(CCCN(C)C)C(=O)CCS(=O)(=O)c3ccccc3)nc12`, the binding response (% of control) is 97%. As for `CCOC(=O)c1cn[nH]c1NC(=S)Nc1ccccc1`, the binding response (% of control) is 93%.

In the case of `CC(=O)Nc1ccc(NC(=O)COc2ccc(-c3ccccc3)cc2)cc1`, the binding response (% of control) is 99%. With `CC(=O)N(C)c1ccc(NC(=O)Nc2cccc3ccccc23)cc1` the figure was 103%; with `Cc1[nH]c2ccc(S(N)(=O)=O)cc2c1C`, 81% [inhibitor] (active). In the case of `Cc1ccc(OCC(=O)Nc2ccc3oc(=O)ccc3c2)cc1C`, the binding response (% of control) is 102%. With `CC1=CC(=C(C#N)c2nc3ccccc3s2)C=C(C)N1c1ccc(F)cc1F` the figure was 104%; with `O=C(CCc1nnc2ccc(NCCCN3CCCC3=O)nn12)NCc1ccccc1Cl`, 101%. Regarding `Cc1cc(OCC(=O)Nc2c(C)n(C)n(-c3ccccc3)c2=O)ccc1[N+](=O)[O-]`, the binding response (% of control) was 96%. Under `COc1ccc(/C=C2\SC(=S)N(CCCC(=O)NC3CCCC3)C2=O)cc1OC` stands 96%; under `CC(C)c1cc(C(N)=O)c(NC(=O)c2cccc(COc3ccc(Br)cc3)c2)s1`, 104%; under `COC(=O)c1ccc(N2CCOCC2)c(NC(=O)c2ccc(Br)o2)c1`, 101%. Under `CCOC(=O)COn1c(=O)c(-c2ccc(OCC)cc2)[n+]([O-])c2ccccc21` stands 109%; under `CC(C)CCC(C)NC(=O)c1ccc2nccnc2c1` (centres undefined), 61%. Turning to `COCCNC(=S)Nc1cc(S(=O)(=O)N2CCOCC2)ccc1N1CCCCC1`, the binding response (% of control) was 99%. Regarding `COc1ccc(C)cc1NC(=O)CN(C)S(=O)(=O)c1ccc2c(c1)n(C)c(=O)c(=O)n2C`, the binding response (% of control) was 101%.

Consider `CCOC(=O)C1CCN(c2ccc(C(=O)O)cc2[N+](=O)[O-])CC1`, for which the binding response (% of control) is 103%.

For the compound `Cc1ccc(S(=O)(=O)N[C@@H](Cc2ccccc2)C(=O)N2CCC(C(=O)N[C@H](C(=O)O)C(C)O)CC2)cc1` (some centres undefined), the binding response (% of control) is 107%. With `CCOC(=O)C1Nc2ccc(C(F)(F)F)cc2C2C=CCC12` (centres undefined) the figure was 99%.

As to `CCOC(=O)c1ccccc1NC(=O)c1c(N)n(C)c(=O)[nH]c1=O`, the binding response (% of control) is 103%. Under `CCOC(=O)CN(C)S(=O)(=O)c1ccc(-c2cc(C(=O)OC)sc2C(F)(F)F)cc1` stands 129% (active); under `COC(=O)c1ccc(NC(=O)CSc2nnc(CNc3ccc(OC)cc3)n2C)cc1`, 106%.

For `CNC(C)C#Cc1ccc2sc3cc(OC)c(OC)cc3c(=O)c2c1` (centres undefined), the binding response (% of control) was 110%. As for `Cc1cnc(NC(=O)CSc2nnc(C)s2)s1`, the binding response (% of control) was 100%. With `COc1ccccc1CN1CC(C(=O)NCCc2cn[nH]c2)CCC1=O` (centres undefined) the figure was 104%; with `O=c1c(/C=N/O)coc2ccc(Cl)cc12`, 48% [inhibitor] (active); with `COc1cccc(NC(=O)[C@H](Cc2c[nH]c3ccccc23)NC(=O)[C@@H]2Cc3ccccc3CN2)c1`, 101%. Turning to `Cc1[nH]c(=O)c(C(=O)/C=C/c2ccccc2)c2c1CCCC2`, the binding response (% of control) was 107%. Regarding `CCc1nn(CCCC(=O)Nc2ccc(C)cc2C)c(=O)c2cc3occc3n12`, the binding response (% of control) is 99%. Regarding `Cc1cs/c(=N\N=C\c2ccc(O)cc2)n1Cc1ccco1`, the binding response (% of control) was 100%. Under `O=C(c1cccs1)N(C(=O)c1cccs1)c1ccccn1` stands 94%; under `COc1cc(NC(=S)NCc2ccco2)c(OC)cc1Cl`, 71% [inhibitor] (active); under `CS(=O)(=O)N(CC(=O)N1CCOCC1)c1cccc(Cl)c1Cl`, 102%. `COc1cccc(NC(=S)NCCCN2CCOCC2)c1`: the binding response (% of control) is 140% (active). Regarding `CCc1ccc2nc3sc(C(=O)Nc4nnc(CC)s4)c(N)c3cc2c1`, the binding response (% of control) is 103%.

As for `O=c1c2ccccc2ncn1CCCCOc1ccccc1F`, the binding response (% of control) is 103%. Under `COC(=O)c1c(NC(=O)COC(=O)[C@@H](NS(=O)(=O)c2ccccc2)C(C)C)sc2c1CCC2` stands 2% [inhibitor] (active); under `NS(=O)(=O)c1ccc(-c2ccc(/C=C3\SC(=O)NC3=O)o2)cc1`, 100%. With `Cc1cccc(NC(=O)c2cc([N+](=O)[O-])ccc2N2CCN(C)CC2)c1` the figure was 105%; with `COc1cccc(NC(=S)NCc2ccco2)c1`, 98%; with `Clc1ccc(-c2nnc(SCc3nc4ccccc4s3)o2)cc1`, 150% (active).

Turning to `COC(=O)C(C)NC(=O)COc1ccc2ccccc2c1` (centres undefined), the binding response (% of control) was 98%. On to `Cc1cc2cc(CNC(=O)c3ccc(S(=O)(=O)N4CCOCC4)cc3)ccc2[nH]1`, for which the binding response (% of control) was 94%. Consider `O=C(O)c1ccc(NC(=O)c2ccc(COc3ccc(Cl)cc3)o2)cc1`, for which the binding response (% of control) was 103%. Under `C#CCOc1ccccc1/C=C1/C(=O)ON=C1C` stands 110%; under `Cc1c(CN2CC[C@@H](N3CCN(c4ccccn4)CC3)[C@H](O)C2)[nH]c2ccc(F)cc12`, 104%. `CC(=O)Nc1ccc(S(=O)(=O)N(C)c2nc3ccccc3nc2Cl)cc1`: the binding response (% of control) was 103%. Regarding `COc1ccc(S(=O)(=O)N2CCOCC2)cc1C(=O)NC1CCCCC1`, the binding response (% of control) was 103%. With `CN(CCc1ccccn1)C(=O)c1ccc(OC2CCN(CCc3ccccc3)CC2)cc1` the figure was 98%. Consider `FC(F)(F)c1nc(-c2ccccc2)ncc1-c1nnnn1-c1ccccc1`, for which the binding response (% of control) was 48% [inhibitor] (active). Under `NC(=O)C1=C[C@@H](c2ccc3c(c2)OCO3)C[C@@H](OCCCCO)O1` stands 102%; under `Cc1ccc(OCC(=O)NCCCNC(=O)c2cccnc2)cc1C`, 99%; under `CC(C)(C)OC(=O)N1CCC(C(=O)NNC(=O)c2ccc(Cl)cc2Cl)CC1`, 101%.

For the origin of these results see PubChem BioAssay AID1529 (NMMLSC, 2009).
